# Experimental data as given in PMC11006913.
# Residue numbers refer to the chain shown, from its start.
# Legend:
# Test in all cases: PBM; 200 nM protein, PBS
# Settings in all cases: dsDNA, one strand shown
# HOXC10 [1] = target: HOXC10 (Homo sapiens, UniProt Q9NYD6 254-340)
# HOXC10 [2] = target: HOXC10 (Homo sapiens, UniProt Q9NYD6 254-340, K271E)
# PROP1 [3] = target: PROP1 (Homo sapiens, UniProt O75360 56-141)
# PROP1 [4] = target: PROP1 (Homo sapiens, UniProt O75360 56-141, R99H)
# PROP1 [5] = target: PROP1 (Homo sapiens, UniProt O75360 56-141, F88S)
# ALX4 [6] = target: ALX4 (Homo sapiens, UniProt Q9H161 200-286)
# PAX4 [7] = target: T1, PAX4 (Homo sapiens, UniProt O43316 9-242, R200K)
# T1 sequence: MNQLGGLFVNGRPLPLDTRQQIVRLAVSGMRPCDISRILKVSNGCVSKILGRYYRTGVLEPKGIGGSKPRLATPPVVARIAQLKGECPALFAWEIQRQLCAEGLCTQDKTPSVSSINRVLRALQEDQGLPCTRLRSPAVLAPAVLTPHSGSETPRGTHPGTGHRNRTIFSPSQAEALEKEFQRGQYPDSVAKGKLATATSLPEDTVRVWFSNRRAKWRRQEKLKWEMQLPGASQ
# PRRX1 [8] = target: PRRX1 (Homo sapiens, UniProt P54821 80-166, F113S)
# PAX4 [9] = target: T2, PAX4 (Homo sapiens, UniProt O43316 9-242)
# T2 sequence: T1 sequence with K192R
# HOXB6 [10] = target: HOXB6 (Homo sapiens, UniProt P17509 132-218, K202E)
# ALX4 [11] = target: ALX4 (Homo sapiens, UniProt Q9H161 200-286, Q225E)
# ALX3 [12] = target: ALX3 (Homo sapiens, UniProt O95076 139-225, N203Q)
# PAX4 [13] = target: T3, PAX4 (Homo sapiens, UniProt O43316 9-242, R200Q)
# T3 sequence: T1 sequence with K192Q
# ALX1 = ALX1 (Homo sapiens, UniProt Q15699 118-204, L144R)
# PAX4 [14] = target: T4, PAX4 (Homo sapiens, UniProt O43316 9-242, F177V)
# T4 sequence: T1 sequence with F169V, K192R
# ALX3 [15] = target: ALX3 (Homo sapiens, UniProt O95076 139-225)
# PAX4 [16] = target: T5, PAX4 (Homo sapiens, UniProt O43316 9-242, F177Y)
# T5 sequence: T1 sequence with F169Y, K192R
# ALX3 [17] = target: ALX3 (Homo sapiens, UniProt O95076 139-225, L168Q)
# ALX3 [18] = target: ALX3 (Homo sapiens, UniProt O95076 139-225, L168V)
# PAX4 [19] = target: T6, PAX4 (Homo sapiens, UniProt O43316 9-242, R227W)
# T6 sequence: T1 sequence with K192R, R219W
# ALX3 [20] = target: ALX3 (Homo sapiens, UniProt O95076 139-225, N203S)
# NKX3-2 [21] = target: NKX3-2 (Homo sapiens, UniProt P78367 192-278, P234S)
# NKX3-2 [22] = target: NKX3-2 (Homo sapiens, UniProt P78367 192-278)
# PRRX1 [23] = target: PRRX1 (Homo sapiens, UniProt P54821 80-166)
# HOXB6 [24] = target: HOXB6 (Homo sapiens, UniProt P17509 132-218)
# Sequence of HOXB6 (Homo sapiens, UniProt P17509 132-218) (P17509 132-218): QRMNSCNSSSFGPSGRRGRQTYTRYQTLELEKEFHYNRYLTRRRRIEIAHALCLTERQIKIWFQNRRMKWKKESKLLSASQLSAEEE
# Sequence of ALX4 (Homo sapiens, UniProt Q9H161 200-286, Q225E) (Q9H161 200-286 Q225E): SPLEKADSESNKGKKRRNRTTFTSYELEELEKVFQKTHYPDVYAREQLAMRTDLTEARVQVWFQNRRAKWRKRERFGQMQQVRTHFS
# Sequence of HOXC10 (Homo sapiens, UniProt Q9NYD6 254-340) (Q9NYD6 254-340): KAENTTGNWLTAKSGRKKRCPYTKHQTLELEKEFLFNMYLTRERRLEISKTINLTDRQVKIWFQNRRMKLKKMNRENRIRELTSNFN
# Sequence of ALX4 (Homo sapiens, UniProt Q9H161 200-286) (Q9H161 200-286): as the sequence (Q9H161 200-286 Q225E) above, with E26Q counted along it
# Sequence of PRRX1 (Homo sapiens, UniProt P54821 80-166, F113S) (P54821 80-166 F113S): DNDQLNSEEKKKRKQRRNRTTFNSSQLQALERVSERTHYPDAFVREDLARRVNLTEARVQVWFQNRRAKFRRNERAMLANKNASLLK
# Sequence of PRRX1 (Homo sapiens, UniProt P54821 80-166) (P54821 80-166): as the sequence (P54821 80-166 F113S) above, with S34F counted along it
# Sequence of HOXC10 (Homo sapiens, UniProt Q9NYD6 254-340, K271E) (Q9NYD6 254-340 K271E): as the sequence (Q9NYD6 254-340) above, with K18E counted along it
# Sequence of HOXB6 (Homo sapiens, UniProt P17509 132-218, K202E) (P17509 132-218 K202E): as the sequence (P17509 132-218) above, with K71E counted along it
# Sequence of PROP1 (Homo sapiens, UniProt O75360 56-141, F88S) (O75360 56-141 F88S): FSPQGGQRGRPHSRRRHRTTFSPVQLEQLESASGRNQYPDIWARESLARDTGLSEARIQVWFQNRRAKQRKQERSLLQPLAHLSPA
# Sequence of ALX3 (Homo sapiens, UniProt O95076 139-225, N203Q) (O95076 139-225 N203Q): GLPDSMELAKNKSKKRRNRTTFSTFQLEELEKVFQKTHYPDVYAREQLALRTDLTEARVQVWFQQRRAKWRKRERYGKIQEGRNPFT
# Sequence of ALX3 (Homo sapiens, UniProt O95076 139-225, L168V) (O95076 139-225 L168V): as the sequence (O95076 139-225 N203Q) above, with L30V, Q65N counted along it
# Sequence of ALX1 (Q15699 118-204 L144R): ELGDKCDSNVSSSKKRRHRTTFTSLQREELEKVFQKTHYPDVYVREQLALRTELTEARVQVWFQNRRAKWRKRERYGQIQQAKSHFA
# Sequence of ALX3 (Homo sapiens, UniProt O95076 139-225, N203S) (O95076 139-225 N203S): as the sequence (O95076 139-225 N203Q) above, with Q65S counted along it
# Sequence of NKX3-2 (Homo sapiens, UniProt P78367 192-278, P234S) (P78367 192-278 P234S): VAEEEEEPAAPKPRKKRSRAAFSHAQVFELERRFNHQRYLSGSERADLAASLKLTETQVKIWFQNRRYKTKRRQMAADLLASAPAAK
# Sequence of NKX3-2 (Homo sapiens, UniProt P78367 192-278) (P78367 192-278): as the sequence (P78367 192-278 P234S) above, with S43P counted along it
# Sequence of ALX3 (Homo sapiens, UniProt O95076 139-225, L168Q) (O95076 139-225 L168Q): as the sequence (O95076 139-225 N203Q) above, with L30Q, Q65N counted along it
# Sequence of PROP1 (Homo sapiens, UniProt O75360 56-141, R99H) (O75360 56-141 R99H): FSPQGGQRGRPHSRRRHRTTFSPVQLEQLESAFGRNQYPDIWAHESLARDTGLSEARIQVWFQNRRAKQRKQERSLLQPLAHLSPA
# Sequence of ALX3 (Homo sapiens, UniProt O95076 139-225) (O95076 139-225): as the sequence (O95076 139-225 N203Q) above, with Q65N counted along it
# Sequence of PROP1 (Homo sapiens, UniProt O75360 56-141) (O75360 56-141): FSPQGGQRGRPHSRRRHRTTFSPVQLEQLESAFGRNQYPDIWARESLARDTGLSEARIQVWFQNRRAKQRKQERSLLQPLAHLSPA
sequence,measurement,setting,value
CTCGGCCA,binding signal,HOXC10 [1],"10.1 upbm affinity estimate (log intensity, higher = more binding, comparable within an allelic series)"
same,binding signal,HOXC10 [2],"10.1 upbm affinity estimate (log intensity, higher = more binding, comparable within an allelic series)"
same,binding signal,PROP1 [3],"6.9 upbm affinity estimate (log intensity, higher = more binding, comparable within an allelic series)"
same,binding signal,PROP1 [4],"6.67 upbm affinity estimate (log intensity, higher = more binding, comparable within an allelic series)"
same,binding signal,PROP1 [5],"6.71 upbm affinity estimate (log intensity, higher = more binding, comparable within an allelic series)"
CTACTTAC,binding signal,ALX4 [6],"9.76 upbm affinity estimate (log intensity, higher = more binding, comparable within an allelic series)"
ATTAATTC,binding signal,ALX4 [6],"13.6 upbm affinity estimate (log intensity, higher = more binding, comparable within an allelic series)"
same,binding signal,PAX4 [7],"11.9 upbm affinity estimate (log intensity, higher = more binding, comparable within an allelic series)"
same,binding signal,PRRX1 [8],"11.1 upbm affinity estimate (log intensity, higher = more binding, comparable within an allelic series)"
same,binding signal,PAX4 [9],"12.5 upbm affinity estimate (log intensity, higher = more binding, comparable within an allelic series)"
same,binding signal,HOXB6 [10],"9.98 upbm affinity estimate (log intensity, higher = more binding, comparable within an allelic series)"
same,binding signal,ALX4 [11],"12.7 upbm affinity estimate (log intensity, higher = more binding, comparable within an allelic series)"
same,binding signal,ALX3 [12],"8.41 upbm affinity estimate (log intensity, higher = more binding, comparable within an allelic series)"
same,binding signal,PAX4 [13],"12.1 upbm affinity estimate (log intensity, higher = more binding, comparable within an allelic series)"
same,binding signal,ALX1,"11.1 upbm affinity estimate (log intensity, higher = more binding, comparable within an allelic series)"
same,binding signal,PAX4 [14],"10.7 upbm affinity estimate (log intensity, higher = more binding, comparable within an allelic series)"
same,binding signal,ALX3 [15],"12.2 upbm affinity estimate (log intensity, higher = more binding, comparable within an allelic series)"
same,binding signal,PAX4 [16],"11.2 upbm affinity estimate (log intensity, higher = more binding, comparable within an allelic series)"
same,binding signal,ALX3 [17],"10.2 upbm affinity estimate (log intensity, higher = more binding, comparable within an allelic series)"
same,binding signal,ALX3 [18],"9.68 upbm affinity estimate (log intensity, higher = more binding, comparable within an allelic series)"
same,binding signal,PAX4 [19],"11 upbm affinity estimate (log intensity, higher = more binding, comparable within an allelic series)"
same,binding signal,ALX3 [20],"8.51 upbm affinity estimate (log intensity, higher = more binding, comparable within an allelic series)"
CTTCGACC,binding signal,HOXC10 [1],"9.95 upbm affinity estimate (log intensity, higher = more binding, comparable within an allelic series)"
same,binding signal,HOXC10 [2],"10 upbm affinity estimate (log intensity, higher = more binding, comparable within an allelic series)"
AGTTAGTG,binding signal,ALX4 [6],"10.4 upbm affinity estimate (log intensity, higher = more binding, comparable within an allelic series)"
CGGATAAC,binding signal,ALX4 [6],"9.46 upbm affinity estimate (log intensity, higher = more binding, comparable within an allelic series)"
AAATTCGA,binding signal,ALX4 [6],"10.7 upbm affinity estimate (log intensity, higher = more binding, comparable within an allelic series)"
AATACTTA,binding signal,ALX4 [6],"10.5 upbm affinity estimate (log intensity, higher = more binding, comparable within an allelic series)"
AAGTACCG,binding signal,HOXC10 [1],"11 upbm affinity estimate (log intensity, higher = more binding, comparable within an allelic series)"
same,binding signal,NKX3-2 [21],"12.4 upbm affinity estimate (log intensity, higher = more binding, comparable within an allelic series)"
same,binding signal,NKX3-2 [22],"12.5 upbm affinity estimate (log intensity, higher = more binding, comparable within an allelic series)"
CATTCTAA,binding signal,ALX4 [6],"9.79 upbm affinity estimate (log intensity, higher = more binding, comparable within an allelic series)"
CGAGGGCA,binding signal,ALX4 [6],"8.31 upbm affinity estimate (log intensity, higher = more binding, comparable within an allelic series)"
same,binding signal,PRRX1 [8],"9.29 upbm affinity estimate (log intensity, higher = more binding, comparable within an allelic series)"
same,binding signal,ALX4 [11],"8.26 upbm affinity estimate (log intensity, higher = more binding, comparable within an allelic series)"
same,binding signal,PRRX1 [23],"9.63 upbm affinity estimate (log intensity, higher = more binding, comparable within an allelic series)"
GGTGGCCA,binding signal,ALX4 [6],"8.06 upbm affinity estimate (log intensity, higher = more binding, comparable within an allelic series)"
same,binding signal,ALX4 [11],"8.37 upbm affinity estimate (log intensity, higher = more binding, comparable within an allelic series)"
AGAGAGCG,binding signal,ALX4 [6],"8.15 upbm affinity estimate (log intensity, higher = more binding, comparable within an allelic series)"
same,binding signal,ALX4 [11],"8.26 upbm affinity estimate (log intensity, higher = more binding, comparable within an allelic series)"
CCTAGAGA,binding signal,ALX4 [6],"8.06 upbm affinity estimate (log intensity, higher = more binding, comparable within an allelic series)"
same,binding signal,ALX4 [11],"8.18 upbm affinity estimate (log intensity, higher = more binding, comparable within an allelic series)"
CCTGCAGG,binding signal,ALX4 [6],"8.12 upbm affinity estimate (log intensity, higher = more binding, comparable within an allelic series)"
same,binding signal,HOXB6 [10],"9.05 upbm affinity estimate (log intensity, higher = more binding, comparable within an allelic series)"
same,binding signal,ALX4 [11],"8.04 upbm affinity estimate (log intensity, higher = more binding, comparable within an allelic series)"
same,binding signal,HOXB6 [24],"8.92 upbm affinity estimate (log intensity, higher = more binding, comparable within an allelic series)"
AGCCGTGC,binding signal,ALX4 [6],"7.92 upbm affinity estimate (log intensity, higher = more binding, comparable within an allelic series)"
same,binding signal,ALX4 [11],"8.07 upbm affinity estimate (log intensity, higher = more binding, comparable within an allelic series)"
CCATTATC,binding signal,ALX4 [6],"11.3 upbm affinity estimate (log intensity, higher = more binding, comparable within an allelic series)"
same,binding signal,ALX4 [11],"10.2 upbm affinity estimate (log intensity, higher = more binding, comparable within an allelic series)"
GAGAGGCA,binding signal,ALX4 [6],"8.02 upbm affinity estimate (log intensity, higher = more binding, comparable within an allelic series)"
same,binding signal,ALX4 [11],"8.16 upbm affinity estimate (log intensity, higher = more binding, comparable within an allelic series)"
CTGTCCAC,binding signal,ALX4 [6],"7.93 upbm affinity estimate (log intensity, higher = more binding, comparable within an allelic series)"
same,binding signal,ALX4 [11],"8.3 upbm affinity estimate (log intensity, higher = more binding, comparable within an allelic series)"
GGGTGACC,binding signal,ALX4 [6],"8.07 upbm affinity estimate (log intensity, higher = more binding, comparable within an allelic series)"
same,binding signal,ALX4 [11],"8.31 upbm affinity estimate (log intensity, higher = more binding, comparable within an allelic series)"
CATGGGGG,binding signal,ALX4 [6],"7.84 upbm affinity estimate (log intensity, higher = more binding, comparable within an allelic series)"
same,binding signal,ALX4 [11],"7.96 upbm affinity estimate (log intensity, higher = more binding, comparable within an allelic series)"
GCAGCTCC,binding signal,ALX4 [6],"8.25 upbm affinity estimate (log intensity, higher = more binding, comparable within an allelic series)"
same,binding signal,ALX4 [11],"8.26 upbm affinity estimate (log intensity, higher = more binding, comparable within an allelic series)"
ATTTTCTC,binding signal,ALX4 [6],"10.1 upbm affinity estimate (log intensity, higher = more binding, comparable within an allelic series)"
same,binding signal,ALX4 [11],"9.45 upbm affinity estimate (log intensity, higher = more binding, comparable within an allelic series)"
AATGGATA,binding signal,ALX4 [6],"10.2 upbm affinity estimate (log intensity, higher = more binding, comparable within an allelic series)"
same,binding signal,ALX4 [11],"9.39 upbm affinity estimate (log intensity, higher = more binding, comparable within an allelic series)"
ACCTCCTC,binding signal,ALX4 [6],"8.28 upbm affinity estimate (log intensity, higher = more binding, comparable within an allelic series)"
same,binding signal,ALX4 [11],"8.12 upbm affinity estimate (log intensity, higher = more binding, comparable within an allelic series)"
ATATGTAA,binding signal,ALX4 [6],"10.2 upbm affinity estimate (log intensity, higher = more binding, comparable within an allelic series)"
same,binding signal,ALX4 [11],"9.63 upbm affinity estimate (log intensity, higher = more binding, comparable within an allelic series)"
CCTCGAAC,binding signal,ALX4 [6],"8.02 upbm affinity estimate (log intensity, higher = more binding, comparable within an allelic series)"
same,binding signal,PRRX1 [8],"9.46 upbm affinity estimate (log intensity, higher = more binding, comparable within an allelic series)"
same,binding signal,ALX4 [11],"8.29 upbm affinity estimate (log intensity, higher = more binding, comparable within an allelic series)"
same,binding signal,PRRX1 [23],"9.07 upbm affinity estimate (log intensity, higher = more binding, comparable within an allelic series)"
TCGGCCGA,binding signal,ALX4 [6],"7.94 upbm affinity estimate (log intensity, higher = more binding, comparable within an allelic series)"
same,binding signal,ALX4 [11],"8.39 upbm affinity estimate (log intensity, higher = more binding, comparable within an allelic series)"
